# From PubChem BioAssay
# JMJD2A Tudor: JMJD2A Tudor domain (human) inhibition; hit rate 4.4% among 390,000; AlphaScreen JMJD2A-Tudor / H3K4me3 peptide binding; Potency, µM (doses to about 114 µM), for inactives: at the top dose activity change, negative = inhibition, hits mostly inhibitors; O75164; further: potency means the concentration at half of the fitted maximal effect; on the % scale 0 is the no-effect control and ±100 the full control effect; nearly all actives have a fitted effect of over 50% in size
# CtBP-E1A blk: inhibitors of CtBP/E1A interaction | AlphaScreen GST-E1A/His-CtBP binding, 1536-well; active compounds read low | activity change, % (no concentration beside the values) | hit rate 0.49% among 340,000 | AID 651724; in the data active means activity change below about -65%; inconclusive means mostly about -30% to -63%; further: on the % scale 0 is the no-effect control and ±100 the full control effect
#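 Steps: dispense buffer (Tris pH 8.0, NaCl 300 mM, TCEP 1 mM, BSA, Tween 20); add 5X protein mix (GST-E1A, His-CtBP, 125 nM each); pin 23 nL compound; 2 h at 37 °C, dark; add 5X beads (50 ug/mL); 1 h; read.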
# HP1b chromo inh: inhibitors of HP1-beta chromodomain binding to methylated histone tails; P83916; Potency, µM (highest dose often 114 µM), inactives show at the top dose activity change, negative = inhibition, actives largely listed as inhibitors; hit rate 0.56% among 390,000; AlphaScreen HP1-beta / biotin-H3K9me3 peptide binding; further: potency means the concentration at half of the fitted maximal effect; nearly all actives have a fitted effect of over 70% in size
#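 Compound inhibition of the preformed complex between 50 nM HP1-beta and 50 nM biotinylated H3K9me3 peptide was read by AlphaScreen. Buffer was PBS pH 7.4 with 0.01% Tween-20. Incubations ran 30 min at room temperature, with 10 ug/mL donor/acceptor beads.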
# Six1-Eya2 inh: blocks human Six1 binding to Eya2 | Q15475+O00167 | AlphaScreen GST-Six1/His-Eya2 binding, biochemical; active compounds read low | activity change, % (no concentration beside the values) | hit rate 0.56% among 360,000 | AID 651725; in the data active means activity change below about -65%; inconclusive means mostly about -30% to -63%; further: on the % scale 0 is the no-effect control and ±100 the full control effect
#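 Compounds are tested against tagged Six1 and Eya2 proteins bridged by glutathione donor and nickel acceptor beads; after a one-hour incubation at 37 °C without light, AlphaScreen emission is recorded.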
# BAZ2B inh: blocks human BAZ2B; Q9UIF8; AlphaScreen BAZ2B-H3K14Ac peptide displacement; Potency, µM (highest dose often 114 µM), without a hit: top-dose activity change, negative = inhibition, most hits filed as inhibitors; hit rate 4.4% among 360,000; AID 504333; further: potency means the concentration at half of the fitted maximal effect; on the % scale 0 is the no-effect control and ±100 the full control effect; nearly all actives have a fitted effect of over 60% in size
#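 Multi-concentration screen (max 110 uM) measuring displacement of acetylated histone H3 peptide from BAZ2B by AlphaScreen, using 50 nM protein, 50 nM peptide and 10 ug/mL streptavidin donor plus Ni-chelate acceptor beads.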
# TDP1 block: inhibitors of human tyrosyl-DNA phosphodiesterase TDP1 | Potency, µM (series often up to 130 µM), for the others: at the highest dose activity change, negative = inhibition, usual class: inhibitors | hit rate 0.28% among 350,000 | recombinant TDP1, AlphaScreen DNA substrate cleavage; further: potency means the concentration at half of the fitted maximal effect; on the % scale 0 is the no-effect control and ±100 the full control effect; nearly all actives have a fitted effect of over 40% in size
# Target sequence (Q9NUW8 whole entry, looked up): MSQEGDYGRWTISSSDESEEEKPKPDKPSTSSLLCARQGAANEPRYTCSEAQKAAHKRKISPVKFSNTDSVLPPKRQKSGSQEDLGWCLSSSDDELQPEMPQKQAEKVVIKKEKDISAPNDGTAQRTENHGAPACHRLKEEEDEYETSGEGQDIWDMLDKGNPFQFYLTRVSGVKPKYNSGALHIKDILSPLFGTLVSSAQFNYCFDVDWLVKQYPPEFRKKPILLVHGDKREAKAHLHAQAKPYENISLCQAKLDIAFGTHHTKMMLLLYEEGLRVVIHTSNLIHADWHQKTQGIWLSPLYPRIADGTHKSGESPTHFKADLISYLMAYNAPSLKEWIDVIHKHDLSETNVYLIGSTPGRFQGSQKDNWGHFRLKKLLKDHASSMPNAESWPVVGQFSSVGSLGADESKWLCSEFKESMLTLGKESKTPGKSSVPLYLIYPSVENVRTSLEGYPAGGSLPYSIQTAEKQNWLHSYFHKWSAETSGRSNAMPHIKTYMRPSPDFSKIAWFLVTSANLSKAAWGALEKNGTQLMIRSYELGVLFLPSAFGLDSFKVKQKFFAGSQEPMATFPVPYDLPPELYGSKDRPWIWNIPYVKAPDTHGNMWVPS
#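 Here, a 5' biotin and 3' phosphotyrosine-FITC DNA oligonucleotide reports Tdp1 activity: intact substrate bridges AlphaScreen beads, while cleavage leaves a 3' phosphate and drops signal. All incubations at room temperature.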
# * hit, by the source's call; u = inconclusive; x = no result shown; ! = not active in a repeat; [ ] = another dose, or the depositor's remark. A selection: hits, their analogues and other compounds. The true share with any hit is near 5.3%. Unless noted, the call rests on the fitted dose curve; in most records, active means well fitted inhibition curve with a large enough effect; inconclusive means small, poorly fitted or top-dose-only effect; inactive means no such curve, though single readings can be large or run the other way.
SMILES,JMJD2A Tudor,CtBP-E1A blk,HP1b chromo inh,Six1-Eya2 inh,BAZ2B inh,TDP1 block
CC(=Nc1ccccc1)c1sc2ccccc2c1O,56.2µM*,-5.2,-14.6%,-1.6,u,4.1%
COc1ccc(NC2=C(C)C(=O)CC2)cc1,2.6%,-2.9,40.9%,-1.5,56.2µM*,-2.6%
Cc1c(Cl)cccc1NS(=O)(=O)c1cc2c(cc1F)NC(=O)CC2,-19.9%,x,x,x,x,0.3%
COc1ccc(C(CNC(=O)c2cccc(N(C)C)c2)N2CCCC2)cc1 (stereo unspecified),44.7µM*,-22.2,-26.8%,-29.7,50.1µM*,8.2%
Cc1oc2ncn(CC(C)C)c(=O)c2c1C(=O)N(CCN(C)C)Cc1ccccc1,-4.2%,x,25.6%,x,10.1%[57.1 µM],2.1%
CC1CCN(C(=O)CN2c3ccc(Br)cc3-c3ccccc3S2(=O)=O)CC1,-23.8%,x,39.0%,x,-15.6%,4.7%
CC(=O)Nc1ccc(S(=O)(=O)NNC2=NS(=O)(=O)c3ccccc32)cc1,-34.3%,-1.0,50.4%,-1.2,70.8µM*,-5.3%
COc1cccc(-c2noc(-c3cc(C(C)C)[nH]n3)n2)c1OC,-7.1%,x,42.2%,x,-2.6%,5.3%
CCOC(=O)c1ccc(OCCOc2cccc(C)c2)cc1,205.5%,78.5,226.9%,44.8,263.0%,50.1µM*
COc1ccc(-c2sc3cc4c(cc3c2-c2ccc(OCCN3CCOCC3)cc2)OCO4)cc1,u,-20.5,5.4%,-4.7,x,6.0%
O=C(/C=C/Nc1cccc([N+](=O)[O-])c1)c1cccs1,5.3%,5.5,52.5%,4.1,-35.6%,3.6%
COC(=O)c1ccccc1NC(=O)c1nc(-c2ccc(Cl)cc2)n2c1CCCCC2,-26.1%,x,30.7%,x,-5.4%,3.7%
Cc1cc2c(s1)c1cnn(Cc3ccc(C(F)(F)F)cc3)c(=O)c1n2C,-6.8%,x,x,x,x,-4.4%
Cc1c(Cl)cnc(NC(=O)COC(=O)c2cccs2)c1Cl,-6.7%,4.3,48.9%,1.2,22.2%,-7.6%
COc1ccc2c(c1)[nH]c1c(=O)n(Cc3ccncc3)cnc12,-10.3%[11.4 µM],-22.7,55.9%,-1.7,0.6%,6.2%
CC1=CCC(/C=N\Nc2nnc3c(n2)[nH]c2ccccc23)CC1 (stereo unspecified),x,x,x,x,50.1µM*,1.1%
CCC(=O)N1CCc2cc(Br)cc(S(=O)(=O)CCC(=O)NCCc3cccc(C)c3)c21,-9.0%,x,6.1%,x,0.1%,0.0%
COc1ccc(-c2cn3nc(N4CCC(C(=O)NCc5cccc(Cl)c5)CC4)sc3n2)cc1,3.3%,x,12.8%,x,-28.7%,3.7%
O=S(=O)(NCc1nc2cccnc2n1Cc1ccc(F)cc1)c1ccc(Cl)s1,-17.1%,x,15.4%[57 µM],x,9.9%,5.5%
Cc1ccc(NC(=O)CN(C)S(=O)(=O)c2cccc3cccnc23)cc1,-22.8%,-2.4,26.7%,0.8,9.2%,1.0%
CCn1c(Sc2ccc([N+](=O)[O-])cn2)nnc1-c1ccco1,25.1µM*,24.4,35.7%,22.7,2.3%,-11.1%
CCc1ccc(/C=C/C(=O)c2cc(Br)ccc(=O)c2O)cc1,79.4µM*,9.5,u,-5.3,44.7µM*,-4.7%
CC(=O)N1CCC(N(Cc2ccco2)C(=O)Nc2cccc(C)c2)CC1,4.3%,x,49.4%,x,4.7%,5.0%
CCOC(=O)c1c(-c2ccc(C)cc2)csc1NC(=O)c1cc(=O)c2cc(C)ccc2o1,56.2µM*,x,u,x,u,-3.7%
CC(=O)c1nnn(-c2ccc(C)cc2Cl)c1C,1.1%,x,41.0%,x,1.2%,2.6%
SMILES,JMJD2A Tudor,CtBP-E1A blk,HP1b chromo inh,Six1-Eya2 inh,BAZ2B inh,TDP1 block
COc1cccc(OC)c1C(=O)Nc1nc(-c2ccccc2)cs1,-20.1%,-6.3,36.1%,-7.8,-10.2%,x
CC1(C(=O)NC2CCCCC2)Cc2ccccc2C(=O)N1Cc1ccccc1Cl (stereo unspecified),24.0%,x,61.8%,x,23.2%,0.0%
CC(=O)Nc1ccc(S(=O)(=O)Nc2ccc3c(c2)OCO3)cc1,-6.1%,0.0,15.9%,-2.4,-3.6%,x
C/C=C/c1ccc(OCCNCc2ccccc2)c(OC)c1,-17.9%,-1.0,u,-0.3,56.2µM*,x
Cc1cc(C(C)(C)C)ccc1OCCn1ccnc1,14.1µM*,24.6,u,7.1,35.5µM*,7.0%
CCNc1nc(CN2CCOCC2)nc2sc3c(c12)CCC3,-18.2%,6.6,35.0%,1.8,-38.2%,3.0%
Nc1ccccc1Nc1cc(-c2ccccc2)nn1-c1ccccc1,31.6µM*,-5.4,u,u,35.5µM*,7.0%
CC(C)(C)OC(=O)Cc1nnc(-c2nc3ccccc3[nH]2)o1,-13.7%,x,x,x,x,-11.6%
COc1ccccc1NC(=O)CCNS(=O)(=O)c1ccc2[nH]c(=O)oc2c1,35.5µM*,0.3,-3.1%,-0.2,-21.5%,-5.6%
CN1C=CC=C/C1=C1\SC(=S)N(C2CCCCC2)C1=O,39.8µM*,u,-54.1%,u,39.8µM*,7.7%
O=C(COC(=O)c1cnc(Cl)c(Cl)c1)Nc1ccc(S(=O)(=O)N2CCCC2)cc1,-14.9%,u,3.8%,-77.1*,-0.2%,0.6%
CCC1CN(C(=O)C2CCN(S(=O)(=O)c3c(C)noc3/C=C/c3ccccc3F)CC2)c2cc(Cl)ccc2O1 (stereo unspecified),-10.2%,x,22.1%[57 µM],x,1.7%,5.3%
CCc1nc(SCC(=O)NNC(=O)c2ccc(OC)cc2)c2ccccc2n1,50.1µM*,-14.8,-11.6%,-7.4,-20.7%,1.2%
O=C(NCCc1csc(-c2cccc(F)c2)n1)c1cccs1,-2.6%,x,24.9%[57 µM],x,5.5%,4.1%
O=C1c2ccccc2C(=O)N1CCc1ccccc1,56.2µM*,0.6,u,1.5,x,x
COc1cc2c(cc1OC)-c1cc(NC3CCCCCCC3)nc(=O)n1CC2,-20.3%,-84.8*,16.2%,-80.1*,-29.0%,5.8%
